Source: PubChem BioAssay (National Center for Advancing Translational Sciences (NCATS))
Rows were chosen to be rich in hits. Some 4.8% of all compounds tested hit in one or more screens of this group.
D3 antag = qHTS of D3 Dopamine Receptor Antagonist: qHTS; max response, negative = inhibition, %; D3R cells, DiscoveRx beta-arrestin luminescence, antagonist mode; stronger effect = lower value; actives 2.5% (n = 360,000); in the data active means max response below about -50%; inconclusive means no clear call, values can overlap the other calls; further: on the % scale 0 is the no-effect control and ±100 the full control effect
Target sequence (P35462 whole entry, looked up): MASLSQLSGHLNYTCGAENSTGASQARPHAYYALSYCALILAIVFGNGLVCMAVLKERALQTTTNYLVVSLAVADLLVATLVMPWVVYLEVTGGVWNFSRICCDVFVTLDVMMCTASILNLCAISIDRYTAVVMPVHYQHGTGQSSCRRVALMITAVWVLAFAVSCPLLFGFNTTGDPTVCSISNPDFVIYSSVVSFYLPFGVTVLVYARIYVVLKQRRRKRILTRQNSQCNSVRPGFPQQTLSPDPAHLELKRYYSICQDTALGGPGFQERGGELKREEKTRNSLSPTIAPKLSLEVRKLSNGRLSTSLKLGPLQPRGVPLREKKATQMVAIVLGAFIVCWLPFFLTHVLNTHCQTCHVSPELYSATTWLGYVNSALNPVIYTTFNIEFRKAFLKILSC
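Cells expressing the human receptor were seeded at 1500 cells/well, incubated overnight at 37 degrees C in 5% CO2, then exposed to library compounds with dopamine controls for 90 minutes at 37 degrees C before luminescent detection.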
HepG2 tox-1 = qHTS for Inhibitors of TGF-b: Cytotox Counterscreen; HepG2 CAGA-GFP viability, ATP luminescence, 18 h; Potency, µM (doses to about 46.1 µM), for the others: top-dose activity change, negative = cytotoxicity, most hits filed as cytotoxic; actives 0.76% (n = 410,000); further: potency means the concentration at half of the fitted maximal effect
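CellTiter-Glo luminescence gave cytotoxicity after 18 hours at 37 degrees C. The cells were HepG2 CAGA-GFP in 1% FBS DMEM, stimulated with 500 pg/mL TGF-beta after compound addition. %Activity was normalised to no-cell wells (complete cell-killing) and DMSO (no toxicity), and curves were fitted and classified.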
TGFb inhibitor = qHTS for Inhibitors of TGF-b; actives 1.2% (n = 410,000); AID 588855, 2011; HepG2 CAGA-GFP TGF-b/SMAD3 reporter, GFP fluorescence, 18 h; TGF-beta stimulated, 500 pg/mL final; Potency, µM (titrated, usually from 46.1 µM), without a hit: at the highest dose activity, negative = inhibition, most hits filed as inhibitors; further: potency means the concentration at half of the fitted maximal effect; on the % scale 0 is the no-effect control and ±100 the full control effect; nearly all actives have a fitted effect of over 65% in size
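Inhibition was scored as loss of TGF-beta-induced (500 pg/mL final, 18 hours, 37 degrees C) GFP in HEPG2 cells carrying a CAGA-GFP reporter, in DMEM with 1% FBS. Well GFP was summed per cell; Activity was normalised to unstimulated and stimulated DMSO wells, then concentration-response fitting.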
ATXN viability = Viability Counterscreen for Primary qHTS for Inhibitors of ATXN expression | S2 cells (HEK-293 line with an ATXN2-luciferase reporter) viability, CellTiter-Fluor protease fluorescence, 24 h | Potency, µM (doses to about 56.7 µM), most hits filed as cytotoxic | AID 651635, 2014 | actives 0.49% (n = 400,000); further: potency means the concentration at half of the fitted maximal effect; nearly all actives have a fitted effect of over 40% in size
ATXN2 expr inh = Primary qHTS for Inhibitors of ATXN expression. HEK-293 ATXN2-luciferase reporter, luminescence, 24 h. Potency, µM (titrated, usually from 57 µM), for inactives: at the highest dose activity change, negative = inhibition, hits mostly inhibitors. actives 0.72% (n = 360,000); further: potency means the concentration at half of the fitted maximal effect; on the % scale 0 is the no-effect control and ±100 the full control effect; nearly all actives have a fitted effect of over 55% in size
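qHTS (up to 57 uM final) was run with 24 h compound exposure of reporter cells at 37 °C. Each well was multiplexed: SteadyGlo luminescence measured ATXN2-luciferase expression after a fluorogenic Gly-Phe-AFC viability readout (25 uM final).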
D3 ag = qHTS of D3 Dopamine Receptor Agonist: qHTS | AID 652048, 2013 | max activation, % | D(3) dopamine receptor (Homo sapiens), P35462 | D3R DiscoveRx beta-arrestin cells, luminescence, 90 min | actives 0.58% (n = 410,000); in the data active means max activation above about 30%; further: 0% is about no effect
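Agonist mode: compounds and dopamine controls were applied to plated cells for 90 min at 37 degrees C after an overnight attachment at 1500 cells/well. Luminescent read-out followed 30 - 60 minutes at room temperature with DiscoveRx detection reagent.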
TGFb CAGA inh = qHTS for Inhibitors of TGF-b: Confirmation of Cherry Picks. shares compounds with TGFb inhibitor. actives 63% (n = 1,600). HepG2 CAGA-GFP TGF-b reporter, GFP fluorescence, 18 h; cells stimulated with TGF-beta, 500 pg/mL. Potency, µM (titrated, usually from 46.1 µM), for inactives: at the top dose activity, negative = inhibition, usual class: inhibitors; further: potency means the concentration at half of the fitted maximal effect; on the % scale 0 is the no-effect control and ±100 the full control effect; nearly all actives have a fitted effect of over 65% in size
HepG2 tox-2 = qHTS for Inhibitors of TGF-b: Cytotox Counterscreen for Cherry Picks. HepG2 CAGA-GFP viability, ATP luminescence, 18 h; cells stimulated with TGF-beta, 500 pg/mL. shares compounds with TGFb inhibitor. AID 720535, 2013. actives 27% (n = 1,600). Potency, µM (titrated, usually from 46.1 µM), for inactives: top-dose activity, negative = cytotoxicity, actives largely listed as inhibitors; further: potency means the concentration at half of the fitted maximal effect; on the % scale 0 is the no-effect control and ±100 the full control effect; nearly all actives have a fitted effect of over 70% in size
TGFb CCL64 inh = qHTS for Inhibitors of TGF-b: CCL64 Cells Orthogonal Assay for Cherry Picks; CCL64 CAGA-GFP reporter, TGF-b stimulated, GFP fluorescence, 18 h; Potency, µM (highest dose often 46.1 µM), without a hit: at the highest dose activity, negative = inhibition, usual class: inhibitors; shares compounds with TGFb inhibitor; actives 41% (n = 1,600); AID 720536, 2013; further: potency means the concentration at half of the fitted maximal effect; nearly all actives have a fitted effect of over 65% in size
COP TGFb inh = qHTS for Inhibitors of TGF-b: Hit Validation in HepG2 Cells using COP promoter; HepG2 COP-GFP TGF-b reporter, GFP fluorescence, 18 h; cells stimulated by added recombinant TGF-beta; shares compounds with TGFb inhibitor; Potency, µM (doses to about 46.1 µM), for inactives: at the highest dose activity, negative = inhibition, usual class: inhibitors; actives 3% (n = 1,600); further: potency means the concentration at half of the fitted maximal effect; nearly all actives have a fitted effect of over 70% in size
An asterisk follows results filed as active; i = inactive; ? = inconclusive; · = no result shown; ! = a repeat was not active. Unless noted, the call rests on the fitted dose curve; in most records, active means well fitted curve in the direction sought with a large enough effect; inconclusive means small, poorly fitted or top-dose-only effect, or another doubt; inactive means no such curve, though single readings can be large; an effect the other way counts as inactive or inconclusive.

SMILES	D3 antag	HepG2 tox-1	TGFb inhibitor	ATXN viability	ATXN2 expr inh	D3 ag	TGFb CAGA inh	HepG2 tox-2	TGFb CCL64 inh	COP TGFb inh
NC(=O)CC(NC(=O)c1ccc(Br)cc1)c1ccc(N2CCC(Cc3ccccc3)CC2)c([N+](=O)[O-])c1 (configuration not stated)	12	-31%	10µM*	i	-26%	17	?	21µM*	?	-4%
COc1cc(O)c(C(CC(=O)N2CCCC2)c2cc(OC)c(OC)c(OC)c2)c(OC)c1 (configuration not stated)	?	19%	31%	i	9%	-4	5%	1%	-13%	-7%
CC(C)(C)OC(=O)NCCc1nnc(SCc2cccc(Cl)c2)o1	-2	-60%	7.9µM*	i	-20%	7	-5%	-10%	10%	-11%
S=C(Nc1ccccc1Cl)NC1CCCCCC1	-4	-11%	-16%	i	·	-3	·	·	·	·
Cc1cccc(NC(=O)/C=C/c2ccc([N+](=O)[O-])s2)c1	?	-63%	?	8.9µM*	8.9µM*	-6	?	5.2µM*	2.6µM*	41%
CCN1CCOC(=O)C1CC(=O)Nc1ccc(Br)cc1 (configuration not stated)	·	-21%	-11%	i	12%	-5	·	·	·	·
CCOC(=O)[C@]12Cc3c(cc(OC)c(OC)c3OC)[C@H]1N(Cc1ccccc1)C(=O)c1cc(F)c(F)cc12	7	·	·	?	-16%	5	·	·	·	·
O=C(C[N+]1(CCO)CCOCC1)c1cccc2ccccc12	·	1%	-4%	·	·	·	·	·	·	·
CCOC(=O)[C@@H]1[C@H]2COc3ccc(Br)cc3[C@H]2N2C(=O)N(c3ccc(Br)cc3)C(=O)[C@]12C	14	-15%	-24%	i	7%	2	·	·	·	·
COc1cc(C(=O)N/N=C(\C)c2ccccn2)cc(OC)c1OC	-9	-2%	1.3µM*	i	-13%	-5	7.3µM*	-17%	3.7µM*	-11%
C[C@H](CO)N1C[C@H](C)[C@@H](CN(C)S(=O)(=O)c2ccccc2)Oc2c(NC(=O)Nc3ccc(C(F)(F)F)cc3)cccc2C1=O	-13	-29%	10µM*	?	?	4	21µM*	?	?	12%
Cn1nnnc1SCC1=C(C(=O)O)N2C(=O)[C@@H](NC(=O)[C@H](OC=O)c3ccccc3)[C@H]2SC1	·	·	·	i	·	4	·	·	·	·
CCN(CC)S(=O)(=O)c1ccc2oc(SCC(=O)Nc3cc(C)on3)nc2c1	32	-14%	10µM*	i	?	-3	?	?	-26%	17%
CCN(CC)C(=O)[C@H]1C[C@H](CC(=O)NCCN2CCOCC2)C(=O)N2CCc3c([nH]c4ccc(Cl)cc34)[C@]12C	0	-8%	-6%	i	3%	-19	·	·	·	·
CCOc1ccccc1NC(=O)c1nc(S(=O)(=O)Cc2ccccc2)ncc1Cl	-107*	6.3µM*	5µM*	8.9µM*	·	-24	2.9µM*	5.8µM*	4.6µM*	7.3µM*
CC(C)C[C@@H](COCc1cccc(Cl)c1)N1CCN(C(=O)c2cccc(C(F)(F)F)c2)CCC1=O	1	·	·	?	-39%	-1	·	·	·	·
CCC1CN(CCNC(=O)c2scc3c2OCCO3)Cc2cc(OC)ccc2O1 (configuration not stated)	·	·	·	i	·	·	·	·	·	·
COc1cc(/C=C(\C#N)c2nc3ccccc3[nH]2)cc(Br)c1OCc1ccccc1	-3	-29%	11µM*	·	?	17	?	?	-19%	22%
COc1ccc(Cc2c(-c3ccccc3)nc3ccc(Br)cn23)c(C)c1	?	-19%	10µM*	?	-35%	-5	?	?	?	51%
N#C/C(=C\c1ccc(Sc2nc3ccccc3[nH]2)o1)c1ccccc1	17	52%	10µM*	i	?	3	9.2µM*	?	?	47%
COc1cccc(/C=c2/[nH]c(=O)/c(=C\c3cccc(OC)c3OC)[nH]c2=O)c1OC	·	-3%	7%	·	·	·	·	·	·	·
COc1ccc(S(=O)(=O)N2CCC(C(=O)N3CCc4ccccc4C3)CC2)cc1Cl	-11	-11%	?	i	1%	-6	?	-26%	?	18%
CCC(C)NS(=O)(=O)c1ccc(S(=O)(=O)N2CC=C(c3ccc(F)cc3)CC2)cc1 (configuration not stated)	8	-32%	8.9µM*	i	-29%	4	?	-16%	?	15%
Cc1cc(C)c2c(N)c3ccccc3nc2n1	15	10%	11µM*	·	?	3	21µM*	18µM*	13µM*	5%
Cc1nn(C)c(C)c1/C=C1/SC(=S)NC1=O	-24	5%	12%	i	15%	6	·	·	·	·
CCOc1ccc(CCN2C(=S)N([C@@H](CC(C)C)CN3CCCC3CN3C(=S)NC[C@@H]3Cc3ccc(O)cc3)C[C@@H]2CC(C)C)cc1 (some centres not stated)	-30	-4%	4.5µM*	?	-26%	-25	12µM*	-17%	?	3%
